Most compounds without a hit are left out; they make up all but 4% or so of the library.
HIF-2a inh = HIF-2a inhibition; 786-0 RCC cells HIF-2a reporter, luciferase luminescence, overnight; inhibition, % at 18.8 µM; 0.72% of 360,000 active; AID 624352;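 active = inhibition of the luminescence signal of 40% or more relative to plate controls, in a single-dose primary screen at 18.75 µM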
KKLEB tox = CF airway cell cytotoxicity counter-screen | KKLEB CF airway cells viability, ATPlite luminescence, overnight; active compounds read low; cells stimulated with P. aeruginosa culture filtrate | activity change (cytotoxicity), % at 5 µM | 0.36% of 360,000 active;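 active = corrected activity change at or below -50% at 5 µM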
Peg3 prom inh = Peg3 promoter activity inhibition; inhibition, % at 20 µM; 1.7% of 360,000 active; AID 588405; HeLa PEG-Prom luciferase reporter, luminescence, overnight;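 active = inhibition of at least 50% at 20 µM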
CF NFkB block = inhibitors of cystic fibrosis induced NF-kB; KKLEB NF-kB-GFP reporter, PAF-induced, GFP fluorescence overnight; inhibition, % at 5 µM; 0.86% of 360,000 active; AID 588850;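 active = at least 50% inhibition at 5 µM, scaled per plate between neutral and stimulator controls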;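 note: PAF is a Pseudomonas aeruginosa culture filtrate used as stimulus; plate controls were PAF-stimulated DMSO wells for no effect and unstimulated DMSO wells for full effect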
TROY NFkB inh = blocks TROY-dependent signaling in reporter cells. Q293 LMP1-TROYcd NF-kB luciferase reporter, 4 h. AID 1347056. 0.98% of 360,000 active. inhibition, % at 10 µM;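 active = compounds whose plate-normalised and pattern-corrected inhibition of the luciferase reporter signal at the single screening dose is 50% or more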
TWEAK-Fn14 inh = inhibitors of TWEAK-Fn14 interaction signaling | TWEAK-stimulated Fn14 reporter cells, luciferase luminescence, 8 h | inhibition, % at 10 µM | 2% of 360,000 active | AID 1159606; in the data active = inhibition above about 50%
Numbers without * were called inactive.

SMILES | HIF-2a inh | KKLEB tox | Peg3 prom inh | CF NFkB block | TROY NFkB inh | TWEAK-Fn14 inh
Cc1cc(N2CCC(C)CC2)n2ncc(-c3ccccc3)c2n1 | -24 | -8 | -175 | 11 | 84* | 83*
Cn1ccnc1/C(=N\NC(=O)c1ccccc1)c1cccc([N+](=O)[O-])c1 | -4 | -2 | 1 | -5 | -19 | -20
CN(C)S(=O)(=O)c1ccc(C(=O)Nc2nc(-c3cc4ccccc4o3)cs2)cc1 | -2 | -13 | -29 | 30 | 51* | -16
N=c1c2c(ncn1CCCO)Oc1c(ccc3ccccc13)C2c1ccccc1 (stereo not drawn) | -9 | -7 | 73* | 8 | 5 | 3
CC(=O)Nc1cccc(-c2cc(NC=O)c3ncc(-c4cccc(C(C)=O)c4)n3c2)c1 | 14 | -25 | 44 | 48 | 3 | 32
CC(=NNC(=S)N1CC2CCC(CC2)C1)c1ccncn1 | -137 | -21 | 100* | 33 | -11 | -34
Cc1ccc(C(C)C)c(OCC(=O)NNCC(=O)Nc2cccc(F)c2)c1 | -11 | -10 | 0 | -16 | -10 | 1
N#C/C(=C/c1ccc(N2CCCCCC2)o1)c1ccc(Cl)cc1 | 45* | -40 | 97* | 71* | -9 | 1
N#CCCCC#Cc1ccc2c(c1)COc1c3ccccc3nn1-2 | -19 | -50 | -40 | -27 | 81* | 93*
C=C/C(C)=C/CC1C(=C)CCC2C(C)(C(=O)O)CCCC12C (stereo not drawn) | 10 | 3 | 7 | -6 | -20 | 11
Cc1nn(CCC#N)c2nc(-c3ccccc3)cc(C(F)(F)F)c12 | -79 | -1 | -87 | 9 | 52* | 25
CCOc1ccc(NC(=O)N(O)C2(C#N)CCCCC2)cc1 | 6 | 7 | 96* | -7 | -23 | -32
Cc1cc(NCCCn2ccnc2)n2ncc(-c3ccccc3)c2n1 | 26 | -32 | 20 | 0 | 81* | 99*
NS(=O)(=O)c1cccc(NC(=O)COC(=O)c2ccc(S(=O)(=O)N3CCOCC3)cc2)c1 | -2 | -4 | 7 | -11 | 10 | 0
Cc1ccc(S(=O)(=O)N2CCC(C(=O)OCC(=O)N(Cc3ccccc3)C(C)(C)C)CC2)cc1C | 16 | -15 | 9 | -3 | 14 | 10
COC(=O)c1cc(S(=O)(=O)Nc2cccc(OC)c2)cn1C | 9 | -2 | 52* | 1 | 19 | 11
CCc1ccccc1OCCCCN1CCCCC1 | 12 | -7 | 5 | 9 | -10 | 5
CN(Cc1cccnc1)C(=O)CCCc1c[nH]c2ccccc12 | 7 | -9 | 8 | -4 | -6 | 7
COc1ccc2c(c1OC)C(=O)O[C@@H]2[C@H]1c2c(cc3c(c2OC)OCO3)CCN1C | 8 | 6 | -1 | -1 | -1 | -2
C#CCOc1c(Cl)cc(/C=C2/C(=O)ON=C2C)cc1OC | 16 | 7 | -5 | -4 | -5 | 63*
COc1ccc(N(CC(=O)Nc2ccc3c(c2)OCCO3)S(=O)(=O)c2cccnc2)cc1 | -3 | 22 | 7 | -34 | 17 | 57*
CN(C)c1ccc(-c2ccnc3c2CC(C)(C(=O)NCc2cccc(Cl)c2)O3)cc1 (stereo not drawn) | 3 | -23 | 14 | 24 | -6 | 2
CCOC(=O)Cc1ccc(Nc2nc(NCc3cccs3)nc3ccsc23)cc1 | 17 | -16 | 31 | 6 | 55* | 65*
CC1=C(C(=O)N2CCOCC2)CC(CC(=O)NCCN2CCOCC2)C(=O)N1Cc1ccccc1 (stereo not drawn) | 0 | -7 | 11 | -8 | -17 | 0
O=C(Nc1cccc(C(F)(F)F)c1)c1csc([C@@H]2O[C@H](CO)[C@@H](O)[C@H]2O)n1 | -20 | 0 | -8 | 18 | -2 | 19
SMILES | HIF-2a inh | KKLEB tox | Peg3 prom inh | CF NFkB block | TROY NFkB inh | TWEAK-Fn14 inh
Cc1cc(C)n(CC(=O)NNC(=O)c2ccc(NC(=O)CC#N)cc2)n1 | 1 | 4 | -12 | 6 | 6 | 7
COc1ccc(-n2c(C)cc(/C=C3/SC(=S)N(C)C3=O)c2C)cc1 | -121 | 6 | -254 | -18 | 52* | 70*
Cc1ccc(C(=O)NNC(=O)c2ccc(S(=O)(=O)N3CCCCC3)cc2)cc1 | 2 | -6 | 5 | 5 | -10 | 7
O=C(O)C1=C[C@H](c2ccc(C(F)(F)F)cc2)C[C@H](OCCCCO)O1 | 7 | -8 | 7 | 10 | 1 | 1
COCc1cc(C)nc(OCC(=O)N/N=C/c2ccc(C)o2)c1C#N | 19 | 4 | 1 | -12 | 7 | -11
Fc1ccc2[nH]c3c(N4CCc5ccccc5C4)ncnc3c2c1 | 12 | -1 | 17 | -15 | 18 | 58*
CC(Nc1nc(N2CCCCC2)nc2ccccc12)c1ccccc1 (stereo not drawn) | 25 | -39 | 68* | 29 | 4 | -42
CC(=O)O[C@]1(C(C)=O)CC[C@H]2[C@@H]3C[C@H](C)C4=CC(=O)CC[C@]4(C)[C@H]3CC[C@@]21C | 12 | 21 | -21 | 53* | 2 | -14
Cc1cc(NC(=O)NN2CCOCC2)nn1-c1c(Cl)cc(Cl)cc1Cl | 21 | 0 | 13 | 6 | -6 | -23
CCOc1ccc(/C=C2\CCC(C3CCCC3)C2=O)cc1OC (stereo not drawn) | -132 | -5 | -71 | -8 | -49 | -20
C/C(=N\NC(=O)c1ccccc1NC(=O)c1ccc(Cl)cc1)c1ccncc1 | 38 | -17 | 64* | 7 | 18 | 0
Cc1ccc(-c2nc3cccnc3o2)cc1NC(=O)COc1ccc(Cl)cc1C | 9 | -49 | 35 | 60* | -34 | -54
O=C(CN(Cc1cccs1)S(=O)(=O)c1ccc(S(=O)(=O)NC2CCCCC2)cc1)Nc1ccccc1 | 16 | -10 | 47 | -10 | 27 | 69*
CCN1CCN(Cc2ccc(NC(=O)c3cc(NC(=O)c4cc(-c5ccc(OC)cc5)n[nH]4)cc(OC)c3)cc2C(F)(F)F)CC1 | -32 | -10 | 32 | 14 | -15 | -97
Cc1cc(C)n(/N=C/c2cc([N+](=O)[O-])ccc2O)c(=O)c1 | 9 | 3 | 8 | 9 | 60* | -25
C#CC1(O)CCC2C3CCc4cc(O)cc(C)c4C3CCC21C (stereo not drawn) | -28 | -24 | -21 | 12 | 9 | 26
O=C(O)c1cccc(N/N=C/c2cccnc2)c1 | -21 | 19 | 58* | -8 | 5 | -24

Screens from PubChem BioAssay.
